Compound activity from PubChem.
HT1080 IDH1KD tx – kills HT-1080 cells with IDH1 knockdown; HT-1080 IDH1 knockdown viability, ATP luminescence, 48 h; Potency, µM (top dose mostly 46.1 µM), inactives show top-dose activity, negative = toxicity, actives largely listed as cytotoxic; hit rate 2% among 360,000;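 note: 0% = DMSO wells and -100% = cell-free medium wells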
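Knockdown cells (IDH1KD HT-1080) received compounds 2 h after plating at 750 cells/well and were kept 48 h at 37 °C in 5% FBS RPMI. A CellTiter-Glo luminescence read gave % activity for curve fitting.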
KB-3-1 cytotox – kills parental KB-3-1 adenocarcinoma cells; Potency, µM (series often up to 46.1 µM), actives largely listed as cytotoxic; hit rate 1.4% among 400,000; KB-3-1 viability, CellTiter-Glo ATP luminescence, 72 h; note: % is set by controls: 0 for no effect and ±100 for the full control effect; nearly all actives have a fitted effect of over 60% in size
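KB-3-1 parental drug-naive adenocarcinoma cells in DMEM/10% FBS, incubated 72 h at 37 C with pin-transferred compounds across a concentration series. Viability by CellTiter-Glo luminescence; concentration-response curves fitted after normalization.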
KB-V1 cytotox – KB-V1 MDR subline cytotoxicity. AID 1347076. Potency, µM (top dose mostly 46.1 µM), hits mostly cytotoxic. KB-V1 MDR cells viability, CellTiter-Glo, 72 h. hit rate 3.4% among 400,000; note: % is set by controls: 0 for no effect and ±100 for the full control effect; nearly all actives have a fitted effect of over 60% in size
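Drug-selected KB-V1 cells, grown in DMEM lacking phenol red with 10% FBS, receive compound titrations; after three days at 37 degrees C, surviving cell ATP is quantified by CellTiter-Glo luminescence and responses normalized and curve-fitted.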
ATXN2 expr inh – reduces ATXN2 reporter expression in HEK-293 cells; HEK-293 ATXN2-luciferase reporter, luminescence, 24 h; Potency, µM (doses to about 57 µM), without a hit: at the top dose activity change, negative = inhibition, hits mostly inhibitors; hit rate 0.72% among 360,000; note: % is set by controls: 0 for no effect and ±100 for the full control effect; nearly all actives have a fitted effect of over 55% in size
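qHTS (up to 57 uM final) was run with 24 h compound exposure of reporter cells at 37 °C. Each well was multiplexed: SteadyGlo luminescence measured ATXN2-luciferase expression after a fluorogenic Gly-Phe-AFC viability readout (25 uM final).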
HT1080-NT tox – kills 2HG-producing HT-1080-NT fibrosarcoma cells. HT-1080-NT fibrosarcoma viability, CellTiter-Glo ATP luminescence, 48 h. Potency, µM (titrated, usually from 46.1 µM), without a hit: top-dose activity, negative = less viability, actives largely listed as cytotoxic. hit rate 1.6% among 360,000. AID 686970;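 note: NT is the 2HG producing partner of a matched IDH1 knockdown line; 0% = DMSO-treated cells and -100% = media-only wells without cells; nearly all actives have a fitted effect of over 55% in size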
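Read-out is CellTiter-Glo luminescence after 10 minutes at room temperature, following 48 hours' compound treatment of HT-1080-NT cells (750 cells/well, RPMI, 5% FBS, 37 degrees C).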
ATXN viability – cell viability loss in ATXN counter-screen | S2 cells (HEK-293 line with an ATXN2-luciferase reporter) viability, CellTiter-Fluor protease fluorescence, 24 h | Potency, µM (highest dose often 56.7 µM), hits mostly cytotoxic | hit rate 0.49% among 400,000 | AID 651635; note: nearly all actives have a fitted effect of over 40% in size
* hit, by the source's call; ! = not active in a repeat. This is a sample that favours compounds with a hit; in the whole collection about 6.2% have one here. Calls come from the whole dose curve; as a rule, active = well fitted curve in the direction sought with a large enough effect; inconclusive = small, poorly fitted or top-dose-only effect, or another doubt; inactive = no such curve, though single readings can be large; an effect the other way counts as inactive or inconclusive. Potency is the fitted concentration of half-maximal effect.

Cc1cccc(C(=O)Nc2sc3c(c2C(=O)Nc2ccccc2)CCC3)c1 was read as KB-3-1 cytotox inactive, KB-V1 cytotox inactive, ATXN2 expr inh 0.3% and ATXN viability inconclusive.
Screening O=C(Nc1ccc(F)cc1F)N1CCCN(c2ccc([N+](=O)[O-])cn2)CC1 returned HT1080 IDH1KD tx -3.3%, KB-3-1 cytotox inactive, KB-V1 cytotox inactive, ATXN2 expr inh -9.4%, HT1080-NT tox -1.3% and ATXN viability inactive.
Screening C=CCSc1nnc(NC(=O)CSc2nc(CCC)cc(=O)[nH]2)s1 returned HT1080 IDH1KD tx -19.0%, KB-3-1 cytotox inconclusive, KB-V1 cytotox 20.6µM*, ATXN2 expr inh -3.7%, HT1080-NT tox -27.6% and ATXN viability inactive.
For CCC(NC(=O)c1cccc(Cn2cc([N+](=O)[O-])cn2)c1)c1ccc(C(C)C)cc1 (centres undefined) the results were HT1080 IDH1KD tx inconclusive, KB-3-1 cytotox inconclusive, KB-V1 cytotox 7.31µM*, ATXN2 expr inh -20.5%, HT1080-NT tox -19.9% and ATXN viability inactive.
Screening O=C(Nc1ccc2c(c1)OCCO2)C(c1ccnc2ccccc12)n1c(=O)c(-c2ccco2)nc2ccccc21 (centres undefined) returned HT1080 IDH1KD tx -0.4%, KB-3-1 cytotox inactive, KB-V1 cytotox inactive and HT1080-NT tox 8.4%.
Screening O=[N+]([O-])c1ccc(N2CCN(Cc3ccccc3)CC2)s1 returned HT1080 IDH1KD tx -4.1%, KB-3-1 cytotox inactive, KB-V1 cytotox inconclusive, ATXN2 expr inh 5.2%, HT1080-NT tox -12.1% and ATXN viability inactive.
Screening CC(=O)c1ccc(NC(=O)C(C)O/N=C(\N)c2ccccc2)cc1 (centres undefined) returned HT1080 IDH1KD tx -6.6%, KB-3-1 cytotox inactive, KB-V1 cytotox 23.1µM*, ATXN2 expr inh -0.6%, HT1080-NT tox 4.5% and ATXN viability inactive.
COc1ccc(C2c3ccc(O)cc3Oc3ncn(Cc4ccco4)c(=N)c32)cc1OC (centres undefined) was read as HT1080 IDH1KD tx inconclusive, KB-3-1 cytotox inactive, KB-V1 cytotox inactive, ATXN2 expr inh -1.4%, HT1080-NT tox inconclusive and ATXN viability inactive.
Screening Cc1cccc(CN2CCCC(C(=O)Nc3ccc(-c4cscn4)cc3)C2)c1 (centres undefined) returned HT1080 IDH1KD tx inconclusive, KB-3-1 cytotox 16.4µM*, KB-V1 cytotox inconclusive, ATXN2 expr inh -5.1%, HT1080-NT tox inconclusive and ATXN viability inactive.
`COc1cc(CNCCO)cc(Cl)c1OCc1ccc(Cl)cc1Cl` gave HT1080 IDH1KD tx 16.4µM*, KB-3-1 cytotox inactive, KB-V1 cytotox inactive, ATXN2 expr inh 15.8µM*, HT1080-NT tox 20.6µM* and ATXN viability 35.5µM*.
CC(Oc1ccccc1)C(=O)N[C@@H]1C(=O)N2C(C(=O)OCC3CCCCC3)C(C)(C)S[C@H]12 (some centres undefined) was read as KB-3-1 cytotox inactive and KB-V1 cytotox inconclusive.
For COCCNCCCOc1ccc(Cl)cc1Br the results were HT1080 IDH1KD tx inconclusive, KB-3-1 cytotox inactive, KB-V1 cytotox inactive, HT1080-NT tox inconclusive and ATXN viability inactive.
`O=C(Cc1ccc2c(c1)OCCO2)N1CCN(S(=O)(=O)c2cccc(Cl)c2Cl)CC1` gave HT1080 IDH1KD tx 0.7%, KB-3-1 cytotox inactive, KB-V1 cytotox 23.1µM*, ATXN2 expr inh -5.0%, HT1080-NT tox 2.0% and ATXN viability inconclusive.
`CN(C)Cc1c(C(=O)NCCOc2ccc(C(=O)NO)cc2)oc2ccccc12` gave ATXN2 expr inh 119.5%.
For Cn1cc(-c2cnc3c(NC=O)cc(-c4cccc(C(F)(F)F)c4)cn23)cn1 the results were HT1080 IDH1KD tx inconclusive, KB-3-1 cytotox inconclusive, KB-V1 cytotox 20.6µM*, ATXN2 expr inh 0.0%, HT1080-NT tox -43.9% and ATXN viability inactive.
Screening CCCN(CCC)CC(O)CN(c1ccccc1)S(=O)(=O)c1ccc(C)cc1 (centres undefined) returned HT1080 IDH1KD tx -7.5%, KB-3-1 cytotox inactive, KB-V1 cytotox inactive, ATXN2 expr inh 1.3%, HT1080-NT tox -10.2% and ATXN viability inactive.
Screening COc1ccc(NC(=O)CC2C(=O)N(c3ccccc3)C(=O)N2CCc2cccs2)cc1 (centres undefined) returned HT1080 IDH1KD tx 1.2%, KB-3-1 cytotox inactive, KB-V1 cytotox inactive, ATXN2 expr inh -4.2%, HT1080-NT tox -5.1% and ATXN viability inactive.
For COc1ccc(OC)c(CCNC(=O)CN2C(=O)COc3ccc(S(=O)(=O)N4CCC(C)CC4)cc32)c1 the results were KB-3-1 cytotox inactive, KB-V1 cytotox inconclusive, ATXN2 expr inh 12.0% and ATXN viability inconclusive.
COc1ccc2c(=O)c(-c3ccccc3C)c(C)oc2c1 was read as HT1080 IDH1KD tx -6.3%, KB-3-1 cytotox inactive, KB-V1 cytotox inactive, ATXN2 expr inh 23.6%, HT1080-NT tox -4.2% and ATXN viability inactive.
Screening O=C(C1CC(=O)N(c2ccc3c(c2)OCCO3)C1)N1CCN(S(=O)(=O)c2cccc(F)c2)CC1 (centres undefined) returned HT1080 IDH1KD tx -5.0%, KB-3-1 cytotox inactive, KB-V1 cytotox 20.6µM*, ATXN2 expr inh -9.2%, HT1080-NT tox 0.8% and ATXN viability inconclusive.
For CCCCCn1c(=O)c2ccccc2n2c(CCl)nnc12 the results were HT1080 IDH1KD tx 23.1µM*, KB-3-1 cytotox inconclusive, KB-V1 cytotox inconclusive, ATXN2 expr inh inconclusive, HT1080-NT tox 23.1µM* and ATXN viability inactive.
For COc1ccc(NC(=O)CC2C(=O)N(C)C(=S)N2Cc2ccco2)cc1 (centres undefined) the results were HT1080 IDH1KD tx 2.7%, KB-3-1 cytotox inactive, KB-V1 cytotox inactive, ATXN2 expr inh -0.4%, HT1080-NT tox -2.6% and ATXN viability inactive.
`Cc1ccc(S(=O)(=O)NNC(=O)NC23CC4CC(CC(C4)C2)C3)cc1` gave HT1080 IDH1KD tx -9.0%, KB-3-1 cytotox inactive, KB-V1 cytotox 20.6µM*, ATXN2 expr inh 18.1%, HT1080-NT tox -0.8% and ATXN viability inactive.
CC(C)OC(=O)CSc1nc(N)c(C#N)c(-c2cccs2)c1C#N was read as HT1080 IDH1KD tx -15.9%, KB-3-1 cytotox inactive, KB-V1 cytotox 20.6µM*, ATXN2 expr inh -20.7%, HT1080-NT tox inconclusive and ATXN viability inactive.
For Nc1c(C(=O)Nc2ccc(Br)cc2)sc2nc(-c3ccco3)ccc12 the results were HT1080 IDH1KD tx -23.3%, KB-3-1 cytotox inactive, KB-V1 cytotox 5.17µM*, ATXN2 expr inh -22.1% and HT1080-NT tox -25.0%.
`O=C(Nc1ccc(-c2nc3ccccc3[nH]2)cc1)c1ccc(C(F)(F)F)cc1` gave KB-3-1 cytotox inactive and KB-V1 cytotox inactive.
CCOC(=O)C1CCN(Cc2cc(Cl)c3ccccc3c2O)CC1 was read as HT1080 IDH1KD tx 25.9µM*, KB-3-1 cytotox inactive, KB-V1 cytotox inactive, ATXN2 expr inh -27.1%, HT1080-NT tox inconclusive and ATXN viability inconclusive.
